Compound activity: PubChem BioAssay, National Center for Advancing Translational Sciences (NCATS)
An excerpt weighted towards active compounds, which were near 10% of everything screened.
Luciferase inh: Firefly luciferase inhibition profiling of diverse chemical library using quantitative high-throughput screening. purified P. pyralis luciferase, luminescence, biochemical. 76,000 tested, 2.5% active. Luciferin 4-monooxygenase (Photinus pyralis), P08659. AID 1347043, 2019. Potency, µM (highest dose often 115 µM), usual class: inhibitors; further: nearly all actives have a fitted effect of over 65% in size
Target sequence (P08659 whole entry, looked up): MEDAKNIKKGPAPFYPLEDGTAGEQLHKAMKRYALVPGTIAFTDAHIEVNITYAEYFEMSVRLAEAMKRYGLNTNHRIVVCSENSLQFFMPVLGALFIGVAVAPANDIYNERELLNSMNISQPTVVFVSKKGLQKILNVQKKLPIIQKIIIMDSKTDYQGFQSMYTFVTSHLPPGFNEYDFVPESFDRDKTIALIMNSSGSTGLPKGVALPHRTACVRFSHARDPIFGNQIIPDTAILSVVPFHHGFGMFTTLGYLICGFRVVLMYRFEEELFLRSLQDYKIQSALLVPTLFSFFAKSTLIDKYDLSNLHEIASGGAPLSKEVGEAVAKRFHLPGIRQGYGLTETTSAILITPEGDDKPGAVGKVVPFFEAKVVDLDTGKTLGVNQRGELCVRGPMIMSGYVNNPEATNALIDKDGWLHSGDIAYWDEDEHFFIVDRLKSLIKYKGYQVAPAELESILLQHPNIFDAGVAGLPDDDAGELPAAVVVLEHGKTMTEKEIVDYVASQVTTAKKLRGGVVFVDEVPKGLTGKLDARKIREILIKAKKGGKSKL
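Luminescence read by CCD imager after adding enzyme (10nM final) to wells holding compound, titrated in qHTS. Substrates 10uM each D-luciferin and ATP; buffer 50mM Tris acetate pH 7.5, 10mM Mg acetate, Tween-20, BSA.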
GPT2 inh: Primary qHTS assay for inhibitors of Glutamate pyruvate transaminase 2 (GPT2); Alanine aminotransferase 2 (Homo sapiens), Q8TD30; Recombinant GPT2, coupled pyruvate oxidase/HRP Amplex Red fluorescence; Potency, µM (top dose mostly 57.7 µM), usual class: inhibitors; 100,000 tested, 0.25% active; further: nearly all actives have a fitted effect of over 60% in size
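Fluorescence of coupled pyruvate oxidase/HRP/Amplex Red system (50uM Amplex, 30 min, dark) reports pyruvate formed by GPT2. Enzyme reaction: 10ng/uL GPT2, 2mM L-alanine, 250uM a-KG, 30 min room temperature, pH 7.5; 50uM AOA control.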
NIH3T3 tox: Cytotoxic Profiling in NIH 3T3 Cell Line of Diverse Libraries Using Quantitative High-Throughput Screening; NIH 3T3 viability, CellTiter-Glo ATP luminescence, 48-72 h; Potency, µM (highest dose often 96.7 µM), actives largely listed as inhibitors; 94,000 tested, 4.3% active; further: nearly all actives have a fitted effect of over 55% in size
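NIH 3T3 cells at 400 cells/well received 23 nL of compound by pintool and were incubated 48 or 72 h at 37 °C. Viability was read as ATP-coupled CellTiter-Glo luminescence.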
HEK cytotox: Cytotoxic Profiling in HEK 293 Cell Line of Diverse Libraries Using Quantitative High-Throughput Screening; AID 1345083, 2018; Potency, µM (series often up to 115 µM), actives largely listed as inhibitors; HEK 293 viability, ATP luminescence (CellTiter-Glo), 48-72 h; 94,000 tested, 6.6% active; further: nearly all actives have a fitted effect of over 60% in size
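Viability of HEK 293 cells, plated at 250 cells/well, was judged by cellular ATP after compound treatment for 48 or 72 hr. Luminescence was imaged 10 min after CellTiter-Glo addition at room temperature.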
hNpr1 antagonist: Natriuretic polypeptide receptor (hNpr1) antagonism - Primary qHTS; Potency, µM (titrated, usually from 46.3 µM), most hits filed as inhibitors; Atrial natriuretic peptide receptor 1 (Homo sapiens), P16066; AID 1347048, 2019; HEK293 hNpr1 GloSensor cGMP, ANP-stimulated luminescence; 76,000 tested, 1.6% active; calls by dose curve; further: nearly all actives have a fitted effect of over 60% in size
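HEK293 cells stably expressing human Npr1 and cGMP GloSensor pGS-40F, loaded 2 h with 2% GloSensor reagent, given compound 30 min at room temperature. Luminescence read before and 20 min after 0.1 nM hNppA.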
Numbers stand for hits; i = inactive; ? = inconclusive; nt = no result given; [ ] = remark or other dose. Unless noted, the call rests on the fitted dose curve; in most records, active means well fitted curve in the direction sought with a large enough effect; inconclusive means small, poorly fitted or top-dose-only effect, or another doubt; inactive means no such curve, though single readings can be large; an effect the other way counts as inactive or inconclusive.

SMILES	Luciferase inh	GPT2 inh	NIH3T3 tox	HEK cytotox	hNpr1 antagonist
O=C(NCCc1ccccc1F)c1ccc2nnc(CC3CC3)n2c1	nt	i	?	i	nt
O=C(C[C@@H]1CCNC[C@@H]1Cc1cc(COc2ccccc2)on1)Nc1ccccc1	i	i	31.6µM	39.8µM	i
COC(=O)c1ccccc1Nc1nc(-c2ccccc2)no1	14µM	?	i	i	i
CN1CCC2(C1)CN(CC1CC1)c1ccc(C(=O)Nc3ccccc3)cc12 (centres undefined)	?	i	?	?	i
COc1cccc(-c2ccc(C(=O)N3CCC(NC(=O)c4ccccc4)CC3)cc2)c1	nt	i	?	45µM	nt
COc1ccc(-c2cccc(C(=O)NCc3ccc(C(F)(F)F)cc3)c2)nn1	nt	nt	?	39.8µM	nt
Cc1nn(-c2ccccc2)c2c1C(C(C)C)N(C1CCCN(C(=O)c3ccc(F)cc3)C1)C2=O (centres undefined)	nt	nt	?	28µM	nt
CCc1ccc(C(=O)N2CCC3(CC2)N=C(c2ccc(Br)cc2)NO3)cc1	i	i	i	i	?
CC1(c2cccnc2)N(CCOc2ccccc2)C(=O)OC12CCN(C(=O)Cc1cccc(F)c1)CC2 (centres undefined)	i	i	?	i	i
COc1ccc(-c2cc(C[C@H]3CNCC[C@H]3CC(=O)NCc3ccc(F)cc3)no2)cc1	i	i	?	?	i
CN(Cc1ccc(-n2cccn2)cc1)CC1CCN(CCc2ccc(F)cc2)CC1	i	i	?	?	i
CNC(=O)CCn1ncc2cc(OCc3ccccc3-c3cncc(OC)c3)ccc21	22µM	i	?	79µM	i
CN(C)[C@@H]1CN(Cc2ccncc2F)CC[C@@H]1CNC(=O)C1CC1	i	i	i	i	i
COc1ccc(NC(=O)N[C@H]2C[C@@H](C(=O)N[C@H](Cc3c[nH]c4ccccc34)C(N)=O)N(C(=O)C=C(C)C)C2)cc1	i	i	i	i	i
Cc1cccc(C)c1-c1cc(C(=O)NCc2ccc(F)cc2)c2cnn(C)c2n1	nt	i	?	?	nt
Cc1nn(-c2ccccc2)c2c1C(C1CC1)N(C1CCN(C(=O)Cc3ccc(F)cc3)C1)C2=O (centres undefined)	nt	nt	?	35µM	nt
COc1ccc(CNC(=O)c2cc(-c3ccc(F)cc3)nc3c2cnn3C)cc1	nt	nt	39.8µM	44.7µM	nt
Cc1cc(-c2ccc(F)c(C(N)=O)c2)cc(C(C)(C)C)c1	i	i[11.5 µM]	?	45µM	i
CCn1nccc1C(=O)NCc1cc(C)cc2c(C)c(-c3ccccc3)[nH]c12	16µM	i[11.5 µM]	40µM	28µM	?
COc1cccc(-c2ccc(CN3CCCC(N[S+](=O)([O-])c4ccc(C)cc4)C3)cc2)c1 (centres undefined)	nt	i	?	28µM	nt
CCC(CC)(NC(=O)C(C)C)C(=O)N[C@@H](CCCN=C(N)N)C(=O)NC1(C(=O)NC(c2ccc(F)cc2)c2ccc(F)cc2)CCCC1	nt	i	nt	nt	nt
CNC(=O)c1cc(C2CC2)nc2onc(C3CCN(C(=O)Nc4ccc(C)c(F)c4)C3)c12 (centres undefined)	nt	nt	?	45µM	nt
COC[C@H]1CCCN1C(=O)C[C@@H]1O[C@H](CNC(=O)c2ccco2)[C@@H](O)[C@H]1O	i	i	i	?	i
Cc1cccc(CN2CC[C@@H]3OCC(=O)N(Cc4ccccc4)[C@H]3CC2)c1	i	i	100µM	100µM	i
CC(C)N1CC[C@H](c2nc3ccc(C(F)(F)F)cc3[nH]2)C1	22µM	i	i	?	i
COc1cccc(-c2ccc(CN3CCCC3C(=O)NCc3ccc(F)cc3)cc2)c1 (centres undefined)	nt	i	?	?	nt
COc1ccc(-c2cc(N3CCC(NC(=O)c4ccc(Cl)cc4)CC3)n[nH]2)cc1	i	i	?	45µM	?
Cc1ccc(C)c(-n2nc(-c3c(C)nc4scc(CC(=O)NC5CCCCC5)n4c3=O)cc2C)c1	i	i	39.8µM	?	i
Cc1cc(C[C@@H]2COC[C@@H]2NC(=O)CN2C(=O)NC(=O)C2(C)C)on1	i	i	i	i	i
O=C1CCN(S(=O)(=O)c2ccccc2)CCCN(C(=O)c2n[nH]c3ccccc23)CCN1	i	i	i	i	i
